Assay outcomes: PubChem, NMMLSC
Anthrax LF inh2: blocks Bacillus anthracis lethal factor protease | multiplex microsphere protease cleavage assay, LF | P15917 | 360,000 tested, 0.12% active | AID 588501 | inhibition, % at 10 µM
Bead autofluor: counter-screen for toxin protease inhibitors: compound fluorescence. 360,000 tested, 3.1% active. AID 624483. fluorescence intensity (no concentration beside the values). compound autofluorescence counterscreen, microsphere flow cytometry; active compounds read high; in the data active = fluorescence intensity above about 16000; inconclusive = no clear call, values can overlap the other calls
BoNT-A LC inh2: blocks Botulinum neurotoxin A light chain protease | multiplex microsphere protease substrate cleavage, flow cytometry | inhibition, % at 10 µM | 360,000 tested, 0.17% active | AID 588499
BoNT-F LC inh: inhibitors of Botulinum neurotoxin F light chain protease; Multiplex microsphere protease cleavage assay, flow cytometry; inhibition, % at 10 µM; 360,000 tested, 0.22% active; AID 588497; in the data active = inhibition above about 35%, passing the limit was not always enough; inconclusive = no clear call, values can overlap the other calls
Each line names hits and unclear results; the compound was inactive in the other large screens. This is a sample that favours compounds with a hit; in the whole collection about 3.5% have one here. Cut-off read from the data, not from the text of the source, unless noted: active = inhibition above about 30%; inconclusive = no clear call, values can overlap the other calls; inactive = below that.

O=c1[nH]c(=S)[nH]c2c1C(C1CCCCC1)OC(C1CCCCC1)C2 (stereo not drawn)	none
N=c1c(C(=O)NCc2ccc3c(c2)OCO3)cc2c(=O)n3ccccc3nc2n1Cc1cccnc1	Bead autofluor 24844
O=C1CCC(C(=O)OCc2ccccc2)N1 (stereo not drawn)	Bead autofluor 24033
CCOC(=O)c1sc(=S)n(-c2ccccc2)c1N	none
CCCc1cc(Nc2cccc(OC)c2)n2ncnc2n1	Bead autofluor 23259
CC(C)(C)c1ccc(OCCNC(=S)NC(=O)c2cccnc2)cc1	none
O=C(Nc1ccccc1F)NC1CCN(Cc2nnnn2Cc2ccc(F)cc2)CC1	Bead autofluor 23538
Cc1cccc(NS(=O)(=O)c2ccc(C(=O)N3CCC3)cc2)c1C	Bead autofluor inconclusive
O=[n+]1c2c(n([O-])c3ccccc31)CCCC2	Bead autofluor 16483
O=C(CSc1nnc(Cc2ccccc2)n1Cc1ccco1)NC12CC3CC(CC(C3)C1)C2	Bead autofluor 23614, BoNT-A LC inh2 inconclusive
CCN(CC)C(=O)CSCc1cnn(-c2ccccc2)c1-n1cccc1	Bead autofluor 22480, BoNT-A LC inh2 inconclusive
Cc1ccc(-n2c(SCc3ccc([N+](=O)[O-])cc3)nc3ccccc3c2=O)cc1	Bead autofluor 20811
N#Cc1nc(Cc2ccccc2)oc1N1CCN(c2ccccc2)CC1	none
Cc1ccc(-c2nnc(SCC(=O)CC(=O)Nc3ccccc3)n2-c2ccccc2)cc1	Bead autofluor 21966
CCOC(=O)c1c(CN2CCN(CCO)CC2)n(C)c2cc(Br)c(OC)cc12	Bead autofluor 23678
CCn1c(CSc2nc(C)cc(C)n2)nnc1SCC(=O)Nc1nc(-c2ccccc2)cs1	Bead autofluor 16261
Brc1ccc(-c2nnc(-c3cccnc3)o2)cc1	BoNT-F LC inh inconclusive
CCN(Cc1ccccc1)C(=O)Cn1cnc2c1c(=O)n(C)c(=O)n2C	Bead autofluor 20794, BoNT-A LC inh2 inconclusive
COc1ccc(OC)c(Nc2nc(-c3cccc([N+](=O)[O-])c3)nc3ccccc23)c1	Bead autofluor 25968
CC(C)OCCCn1c(=S)[nH]c2ccc(N3CCOCC3)cc2c1=O	Bead autofluor 20555
COc1cccc(OC)c1C(=O)NC(C)C12CC3CC(CC(C3)C1)C2 (stereo not drawn)	BoNT-F LC inh 35
COc1ccccc1N/C=C/C(=C(C#N)C#N)N(C)C	none
O=C(NCCc1ccccc1)c1ccc(CS(=O)(=O)Cc2ccccc2F)o1	Bead autofluor 18882
Cc1ccc(Nc2nnc(SCC(=O)NC3CC3)s2)cc1	none
COc1ccc(C)cc1NC(=O)Nc1ccc(Br)cn1	Bead autofluor 18723
N#CCC1c2ccccc2CCN1C(=O)Nc1ccc(Cl)cc1 (stereo not drawn)	none
Cc1cc2nc(-c3ccccn3)c(-c3ccccn3)nc2cc1C	none
Cc1cc(S(=O)(=O)Nc2nc(CN3CCOCC3)nc3sc4c(c23)CCC4)ccc1F	none
Cc1cc(/C=C(\C#N)C(=O)Nc2ccccc2)c(C)n1-c1ccc2c(c1)OCO2	Bead autofluor 20884
CCn1c(SC/C=C/c2ccccc2)nnc1-c1cccs1	Bead autofluor 20863
CCOc1ccc(NC(=O)C2CCN(C(=O)NCc3ccccc3)CC2)cc1	Bead autofluor 22864
CC(C)C(OC(=O)c1ccco1)C(=O)NC1CCCC1 (stereo not drawn)	none
N#CC1=C(SCC(=O)NCc2ccccc2)NC(=O)CC1c1ccco1 (stereo not drawn)	none
COC(=O)C(NC(=O)c1ccccc1)c1ccccc1 (stereo not drawn)	Bead autofluor 25637
CCOC(=O)c1c(C)n(Cc2ccccc2)c2ccc(O)cc12	none
C/C(=N\Nc1nc(N)cc(Cl)n1)c1cccc([N+](=O)[O-])c1	Bead autofluor 22572
Cc1cc(NC(=O)CSc2nc(-c3ccc(Cl)cc3)cs2)no1	Bead autofluor 20504, BoNT-A LC inh2 inconclusive
OCOCCCn1c(C2CCCN2c2nc(-c3ccc(F)cc3)cs2)nc2cc(Cl)c(N3CCCCC3)cc21 (stereo not drawn)	none
CCN(CC)C(=O)C1=C(C)N(Cc2ccc(OC)cc2)C(=O)C(CC(=O)NCC2CCCCC2)C1 (stereo not drawn)	none
CC1=CCC(C(=O)O)(C(=O)N/N=C/c2cccs2)C(c2ccc([N+](=O)[O-])cc2)C1 (stereo not drawn)	Bead autofluor 21132
CCOC(=O)c1ccccc1NC(=O)CC(C)CC(=O)O (stereo not drawn)	none
O=c1c2cc([N+](=O)[O-])ccc2sn1-c1ccccc1	none
CCOc1ccc(NC(=O)CN2CCN(CC(=O)Nc3ccc(Cl)c(C(F)(F)F)c3)CC2)cc1	Bead autofluor 26476
O=C(Nc1ccccc1)NC1(C(=O)NCc2ccco2)CCCCC1	Bead autofluor 17118
Cc1ccc2cccnc2c1NC(=S)NC(=O)c1ccccc1	Bead autofluor 22969, BoNT-A LC inh2 inconclusive
CN(C)S(=O)(=O)N1CCN(CC(O)COc2ccc(-c3ccccc3)cc2)CC1 (stereo not drawn)	none
CCCCN(CC)S(=O)(=O)c1ccc2c(c1)n(C)c(=O)c(=O)n2C	none
CCOC(=O)Cc1csc(NC(=O)CSc2nnc(-c3ccncc3)o2)n1	none
Cc1cc(C(=O)COC(=O)CN=C2NS(=O)(=O)c3ccccc32)c(C)n1CCc1ccc(Cl)cc1	none
Cc1nnc(NC(=O)C2CCCN(c3ncccn3)C2)s1 (stereo not drawn)	Bead autofluor 22811
CCCCCNC(=O)c1cc(S(=O)(=O)N2CCCCC2)ccc1F	Bead autofluor 23121, BoNT-A LC inh2 inconclusive
O=C(CNc1ccccc1)N/N=C/c1ccc([N+](=O)[O-])o1	Bead autofluor 24670
CCC(=O)Nc1cc(SCCO)cc([N+](=O)[O-])c1	Bead autofluor 16916
CCOC(=O)c1[nH]c(=O)[nH]c1CSc1nc(C)cc(C)n1	none
O=C(N/N=C/c1ccncc1)c1cccs1	none
COc1ccccc1N1CCN(c2nc3c(C)cccn3c(=O)c2C=O)CC1	Bead autofluor 20185, BoNT-A LC inh2 inconclusive
CCOc1ccc(C2c3cc(OC)c(OC)cc3CC(=O)N2c2ccccc2)cc1 (stereo not drawn)	Bead autofluor 20080
COc1ccccc1NC(=O)N1CCN(c2cc(-c3ccccc3)nc3ncnn23)CC1	Bead autofluor 22826, BoNT-A LC inh2 inconclusive
CSc1ccc(Cl)c(C(=O)NCCOc2ccccc2)c1	none
O=C1C(=Nc2cccc(Cl)c2)CC(c2ccc(Cl)cc2)N1c1cccc(Cl)c1 (stereo not drawn)	BoNT-F LC inh inconclusive
COc1ccccc1Oc1ccc(N2CC(C(=O)OCC(=O)c3ccccc3)CC2=O)cc1 (stereo not drawn)	none
N#CCc1ccc(NS(=O)(=O)c2cccs2)cc1	Bead autofluor 16560
CC(=O)Nc1cccc(-c2cccc3nccn23)c1	none
O=C(C[C@H]1C/C=C\CC[C@@H](Cc2ccc(F)cc2)C(=O)O[C@@H](c2ccccc2)CNC1=O)N[C@@H](CO)Cc1ccccc1	none
O=C(c1ccc(Cl)cc1)N1CCC(c2nc(-c3cccs3)no2)CC1	Bead autofluor 23989
CCn1cnc2cc(NCc3ccc(OC)cc3)ccc21	Bead autofluor 23891
